PubChem BioAssay AID1159580 (chemical genetic matrix, 2015)
Hit rate of the full screen: of about 5,500 compounds, about 2,000 (36%) were called active. Inconclusive results (about 18%) are left out. Cut-off read from the data, not from the text of the source: active = normalized growth mostly below about 0.91 (no sharp cut-off); inconclusive = no clear call, values can overlap the other calls; inactive = mostly above about 0.92. The list shows a part of the results.

Assay: chemical genetic growth profiling, strain panel (AID 1159580);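 note: tested at 20 µM; growth read once vehicle control cultures reached saturation at 30 °C; 1 = growth at the plate median or of vehicle wells; lower values mean less growth of the strain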
Settings: growth OD

Measured: normalized growth

COc1ccc(C(=O)c2ccc(O)cc2)c(O)c1O
inactive: S. cerevisiae deletion strains, locus YAL013W, strain DEP1, stronger effect = lower value 1.04 | S. cerevisiae deletion strains, locus YAL021C, strain ccr4, stronger effect = lower value 0.963 | S. cerevisiae deletion strains, locus YAL026C, strain drs2, stronger effect = lower value 0.961 | S. cerevisiae deletion strains, locus YAL030W, strain snc1, stronger effect = lower value 0.967 | S. cerevisiae deletion strains, locus YBL061C, strain skt5, stronger effect = lower value 0.97 | S. cerevisiae deletion strains, locus YBR009C, strain hhf1, stronger effect = lower value 0.951 | S. cerevisiae deletion strains, locus YBR021W, strain FUR4, stronger effect = lower value 1.02 | S. cerevisiae deletion strains, locus YBR023C, strain chs3, stronger effect = lower value 0.968 | S. cerevisiae deletion strains, locus YBR171W, strain sec66, stronger effect = lower value 0.965 | S. cerevisiae deletion strains, locus YBR229C, strain ROT2, stronger effect = lower value 1.02 | S. cerevisiae deletion strains, locus YBR231C, strain swc5, stronger effect = lower value 0.96 | S. cerevisiae deletion strains, locus YBR279W, strain paf1, stronger effect = lower value 0.974 | S. cerevisiae deletion strains, locus YCL011C, strain gbp2, stronger effect = lower value 0.961 | S. cerevisiae deletion strains, locus YCL016C, strain dcc1, stronger effect = lower value 0.974 | S. cerevisiae deletion strains, locus YCL029C, strain bik1, stronger effect = lower value 0.993 | S. cerevisiae deletion strains, locus YCL061C, strain MRC1, stronger effect = lower value 0.984 | S. cerevisiae deletion strains, locus YCL069W, strain vba3, stronger effect = lower value 0.98 | S. cerevisiae deletion strains, locus YCR088W, strain abp1, stronger effect = lower value 0.973 | S. cerevisiae deletion strains, locus YDL005C, strain med2, stronger effect = lower value 0.968 | S. cerevisiae deletion strains, locus YDL035C, strain GPR1, stronger effect = lower value 1.04 | S. cerevisiae deletion strains, locus YDL040C, strain nat1, stronger effect = lower value 0.972 | S. cerevisiae deletion strains, locus YDL074C, strain BRE1, stronger effect = lower value 1.01 | S. cerevisiae deletion strains, locus YDL101C, strain DUN1, stronger effect = lower value 1.02 | S. cerevisiae deletion strains, locus YDL134C, strain PPH21, stronger effect = lower value 1.01 | S. cerevisiae deletion strains, locus YDL185W, strain tfp1, stronger effect = lower value 0.995 | S. cerevisiae deletion strains, locus YDL192W, strain arf1, stronger effect = lower value 0.997 | S. cerevisiae deletion strains, locus YDR001C, strain nth1, stronger effect = lower value 0.973 | S. cerevisiae deletion strains, locus YDR069C, strain doa4, stronger effect = lower value 0.928 | S. cerevisiae deletion strains, locus YDR101C, strain arx1, stronger effect = lower value 1 | S. cerevisiae deletion strains, locus YDR137W, strain rgp1, stronger effect = lower value 0.975 | S. cerevisiae deletion strains, locus YDR159W, strain sac3, stronger effect = lower value 0.959 | S. cerevisiae deletion strains, locus YDR162C, strain NBP2, stronger effect = lower value 1.04 | S. cerevisiae deletion strains, locus YDR195W, strain ref2 0.969 | S. cerevisiae deletion strains, locus YDR297W, strain sur2, stronger effect = lower value 0.969 | S. cerevisiae deletion strains, locus YDR318W, strain mcm21, stronger effect = lower value 0.997 | S. cerevisiae deletion strains, locus YDR334W, strain swr1, stronger effect = lower value 0.952 | S. cerevisiae deletion strains, locus YDR335W, strain msn5, stronger effect = lower value 0.983 | S. cerevisiae deletion strains, locus YDR388W, stronger effect = lower value 0.985 | S. cerevisiae deletion strains, locus YDR392W, strain spt3, stronger effect = lower value 0.852 | S. cerevisiae deletion strains, locus YDR502C, strain sam2, stronger effect = lower value 0.968 | S. cerevisiae deletion strains, locus YEL003W, strain gim4, stronger effect = lower value 0.962 | S. cerevisiae deletion strains, locus YEL037C, strain rad23, stronger effect = lower value 0.965 | S. cerevisiae deletion strains, locus YEL061C, strain CIN8 (second series), stronger effect = lower value 0.955 | S. cerevisiae deletion strains, locus YEL061C, strain CIN8, stronger effect = lower value 1.01 | S. cerevisiae deletion strains, locus YER015W, strain faa2, stronger effect = lower value 0.961 | S. cerevisiae deletion strains, locus YER016W, strain bim1, stronger effect = lower value 0.978 | S. cerevisiae deletion strains, locus YER110C, stronger effect = lower value 0.983 | S. cerevisiae deletion strains, locus YER111C, strain swi4, stronger effect = lower value 0.963 | S. cerevisiae deletion strains, locus YER155C, strain BEM2 (second series), stronger effect = lower value 0.911 | S. cerevisiae deletion strains, locus YER155C, strain BEM2, stronger effect = lower value 1.02 | S. cerevisiae deletion strains, locus YER167W, strain BCK2, stronger effect = lower value 1.02 | S. cerevisiae deletion strains, locus YFR010W, strain ubp6, stronger effect = lower value 0.942 | S. cerevisiae deletion strains, locus YGL078C, strain dbp3, stronger effect = lower value 0.961 | S. cerevisiae deletion strains, locus YGL086W, strain mad1, stronger effect = lower value 0.992 | S. cerevisiae deletion strains, locus YGL167C, strain pmr1, stronger effect = lower value 0.952 | S. cerevisiae deletion strains, locus YGL173C, strain kem1, stronger effect = lower value 0.969 | S. cerevisiae deletion strains, locus YGL227W, strain vid30, stronger effect = lower value 0.937 | S. cerevisiae deletion strains, locus YGL240W, strain doc1, stronger effect = lower value 0.94 | S. cerevisiae deletion strains, locus YGL248W, strain PDE1, stronger effect = lower value 0.986 | S. cerevisiae deletion strains, locus YGL253W, strain hxk2, stronger effect = lower value 0.984 | S. cerevisiae deletion strains, locus YGR135W, strain pre9, stronger effect = lower value 0.95 | S. cerevisiae deletion strains, locus YGR252W, strain gcn5, stronger effect = lower value 0.893 | S. cerevisiae deletion strains, locus YHR013C, strain ard1, stronger effect = lower value 0.916 | S. cerevisiae deletion strains, locus YHR027C, strain rpn1, stronger effect = lower value 0.988 | S. cerevisiae deletion strains, locus YHR079C, strain IRE1 (second series), stronger effect = lower value 0.985 | S. cerevisiae deletion strains, locus YHR094C, strain hxt1, stronger effect = lower value 0.978 | S. cerevisiae deletion strains, locus YHR129C, strain ARP1, stronger effect = lower value 1.01 | S. cerevisiae deletion strains, locus YHR142W, strain chs7, stronger effect = lower value 0.987 | S. cerevisiae deletion strains, locus YHR200W, strain rpn10, stronger effect = lower value 0.973 | S. cerevisiae deletion strains, locus YIL066C, strain RNR3, stronger effect = lower value 1.03 | S. cerevisiae deletion strains, locus YIL073C, strain SPO22, stronger effect = lower value 0.992 | S. cerevisiae deletion strains, locus YIL125W, strain kgd1, stronger effect = lower value 1 | S. cerevisiae deletion strains, locus YIR030C, strain dcg1, stronger effect = lower value 0.994 | S. cerevisiae deletion strains, locus YJL092W, strain hpr5, stronger effect = lower value 0.978 | S. cerevisiae deletion strains, locus YJL095W, strain BCK1 (second series), stronger effect = lower value 0.977 | S. cerevisiae deletion strains, locus YJL095W, strain BCK1, stronger effect = lower value 0.986 | S. cerevisiae deletion strains, locus YJL115W, strain asf1, stronger effect = lower value 0.985 | S. cerevisiae deletion strains, locus YJL129C, strain trk1, stronger effect = lower value 0.935 | S. cerevisiae deletion strains, locus YJL134W, strain LCB3, stronger effect = lower value 1.02 | S. cerevisiae deletion strains, locus YJL154C, strain vps35, stronger effect = lower value 0.972 | S. cerevisiae deletion strains, locus YJL164C, strain tpk1, stronger effect = lower value 0.979 | S. cerevisiae deletion strains, locus YJL166W, strain qcr8, stronger effect = lower value 0.972 | S. cerevisiae deletion strains, locus YJL168C, strain set2, stronger effect = lower value 1 | S. cerevisiae deletion strains, locus YJL187C, strain SWE1 (second series), stronger effect = lower value 0.998 | S. cerevisiae deletion strains, locus YJL187C, strain SWE1, stronger effect = lower value 0.968 | S. cerevisiae deletion strains, locus YKL009W, strain mrt4, stronger effect = lower value 1.01 | S. cerevisiae deletion strains, locus YKL068W, stronger effect = lower value 0.991 | S. cerevisiae deletion strains, locus YKL085W, strain MDH1 (second series), stronger effect = lower value 1 | S. cerevisiae deletion strains, locus YKL085W, strain MDH1, stronger effect = lower value 1 | S. cerevisiae deletion strains, locus YKL160W, strain elf1, stronger effect = lower value 0.994 | S. cerevisiae deletion strains, locus YKR001C, strain vps1, stronger effect = lower value 1 | S. cerevisiae deletion strains, locus YKR026C, strain gcn3, stronger effect = lower value 0.948 | S. cerevisiae deletion strains, locus YKR091W, strain srl3, stronger effect = lower value 0.972 | S. cerevisiae deletion strains, locus YLL001W, strain dnm1, stronger effect = lower value 0.986 | S. cerevisiae deletion strains, locus YLL026W, stronger effect = lower value 0.978 | S. cerevisiae deletion strains, locus YLL041C, strain sdh2, stronger effect = lower value 0.992 | S. cerevisiae deletion strains, locus YLR027C, strain aat2, stronger effect = lower value 0.965 | S. cerevisiae deletion strains, locus YLR039C, strain RIC1, stronger effect = lower value 1.12 | S. cerevisiae deletion strains, locus YLR058C, strain SHM2, stronger effect = lower value 1.01 | S. cerevisiae deletion strains, locus YLR102C, strain apc9, stronger effect = lower value 0.966 | S. cerevisiae deletion strains, locus YLR221C, strain rsa3, stronger effect = lower value 0.933 | S. cerevisiae deletion strains, locus YLR258W, strain gsy2, stronger effect = lower value 0.969 | S. cerevisiae deletion strains, locus YLR262C, strain YPT6 (second series), stronger effect = lower value 0.936 | S. cerevisiae deletion strains, locus YLR268W, strain sec22, stronger effect = lower value 1.01 | S. cerevisiae deletion strains, locus YLR320W, strain mms22, stronger effect = lower value 0.968 | S. cerevisiae deletion strains, locus YLR330W, strain CHS5, stronger effect = lower value 1.02 | S. cerevisiae deletion strains, locus YLR342W, strain FKS1 (second series), stronger effect = lower value 1.02 | S. cerevisiae deletion strains, locus YLR342W, strain FKS1, stronger effect = lower value 0.952 | S. cerevisiae deletion strains, locus YLR357W, strain rsc2, stronger effect = lower value 0.909 | S. cerevisiae deletion strains, locus YLR370C, strain arc18, stronger effect = lower value 0.968 | S. cerevisiae deletion strains, locus YLR371W, strain rom2, stronger effect = lower value 0.982 | S. cerevisiae deletion strains, locus YLR384C, strain iki3, stronger effect = lower value 0.984 | S. cerevisiae deletion strains, locus YLR418C, strain cdc73, stronger effect = lower value 0.986 | S. cerevisiae deletion strains, locus YML016C, strain PPZ1, stronger effect = lower value 1.02 | S. cerevisiae deletion strains, locus YML032C, strain rad52, stronger effect = lower value 0.97 | S. cerevisiae deletion strains, locus YML120C, strain ndi1, stronger effect = lower value 0.954 | S. cerevisiae deletion strains, locus YML124C, strain tub3, stronger effect = lower value 0.981 | S. cerevisiae deletion strains, locus YMR058W, strain fet3, stronger effect = lower value 0.94 | S. cerevisiae deletion strains, locus YMR078C, strain ctf18, stronger effect = lower value 0.971 | S. cerevisiae deletion strains, locus YMR125W, strain sto1, stronger effect = lower value 0.97 | S. cerevisiae deletion strains, locus YMR129W, stronger effect = lower value 0.965 | S. cerevisiae deletion strains, locus YMR205C, strain PFK2, stronger effect = lower value 0.946 | S. cerevisiae deletion strains, locus YMR223W, strain ubp8, stronger effect = lower value 0.978 | S. cerevisiae deletion strains, locus YMR231W, strain pep5, stronger effect = lower value 0.979 | S. cerevisiae deletion strains, locus YMR307W, strain GAS1, stronger effect = lower value 0.992 | S. cerevisiae deletion strains, locus YNL067W, strain RPL9B, stronger effect = lower value 0.998 | S. cerevisiae deletion strains, locus YNL071W, strain lat1, stronger effect = lower value 0.984 | S. cerevisiae deletion strains, locus YNL153C, strain GIM3, stronger effect = lower value 0.985 | S. cerevisiae deletion strains, locus YNL209W, strain ssb2, stronger effect = lower value 0.975 | S. cerevisiae deletion strains, locus YNL233W, strain BNI4, stronger effect = lower value 0.989 | S. cerevisiae deletion strains, locus YNL248C, strain rpa49, stronger effect = lower value 0.995 | S. cerevisiae deletion strains, locus YNL250W, strain rad50, stronger effect = lower value 0.981 | S. cerevisiae deletion strains, locus YNL271C, strain bni1, stronger effect = lower value 0.984 | S. cerevisiae deletion strains, locus YNL298W, strain CLA4, stronger effect = lower value 0.991 | S. cerevisiae deletion strains, locus YNL307C, strain MCK1, stronger effect = lower value 0.97 | S. cerevisiae deletion strains, locus YNL322C, strain KRE1 (second series), stronger effect = lower value 0.952 | S. cerevisiae deletion strains, locus YNR049C, strain mso1, stronger effect = lower value 0.972 | S. cerevisiae deletion strains, locus YNR052C, strain pop2, stronger effect = lower value 0.979 | S. cerevisiae deletion strains, locus YOL006C, strain TOP1, stronger effect = lower value 1.15 | S. cerevisiae deletion strains, locus YOL012C, strain htz1 1.45 | S. cerevisiae deletion strains, locus YOL147C, strain pex11, stronger effect = lower value 0.994 | S. cerevisiae deletion strains, locus YOR001W, strain rrp6, stronger effect = lower value 1 | S. cerevisiae deletion strains, locus YOR061W, strain CKA2, stronger effect = lower value 1.03 | S. cerevisiae deletion strains, locus YOR069W, strain VPS5, stronger effect = lower value 1.01 | S. cerevisiae deletion strains, locus YOR070C, strain gyp1, stronger effect = lower value 0.973 | S. cerevisiae deletion strains, locus YOR080W, strain dia2, stronger effect = lower value 0.97 | S. cerevisiae deletion strains, locus YOR083W, strain WHI5, stronger effect = lower value 0.992 | S. cerevisiae deletion strains, locus YOR106W, strain vam3, stronger effect = lower value 0.964 | S. cerevisiae deletion strains, locus YOR136W, strain idh2, stronger effect = lower value 0.985 | S. cerevisiae deletion strains, locus YOR144C, strain elg1, stronger effect = lower value 0.998 | S. cerevisiae deletion strains, locus YOR184W, strain ser1, stronger effect = lower value 1.05 | S. cerevisiae deletion strains, locus YOR265W, strain rbl2, stronger effect = lower value 0.979 | S. cerevisiae deletion strains, locus YOR270C, strain vph1, stronger effect = lower value 0.957 | S. cerevisiae deletion strains, locus YOR290C, strain snf2, stronger effect = lower value 0.9 | S. cerevisiae deletion strains, locus YOR316C, strain cot1, stronger effect = lower value 0.971 | S. cerevisiae deletion strains, locus YPL051W, strain arl3, stronger effect = lower value 0.993 | S. cerevisiae deletion strains, locus YPL055C, strain LGE1, stronger effect = lower value 1.05 | S. cerevisiae deletion strains, locus YPL078C, strain atp4, stronger effect = lower value 0.986 | S. cerevisiae deletion strains, locus YPL106C, strain sse1, stronger effect = lower value 0.889 | S. cerevisiae deletion strains, locus YPL240C, strain hsp82, stronger effect = lower value 0.995 | S. cerevisiae deletion strains, locus YPL241C, strain CIN2, stronger effect = lower value 1.02 | S. cerevisiae deletion strains, locus YPR119W, strain clb2, stronger effect = lower value 0.971 | S. cerevisiae deletion strains, locus YPR141C, strain kar3, stronger effect = lower value 1.01 | S. cerevisiae deletion strains, locus YPR163C, strain tif3, stronger effect = lower value 0.983 | S. cerevisiae deletion strains, locus YPR167C, strain met16, stronger effect = lower value 0.981 | S. cerevisiae deletion strains, strain wtn01, stronger effect = lower value 0.993 | S. cerevisiae strains, strain wild type, stronger effect = lower value 1.04
